A selection: hits, their analogues and other compounds. The true share with any hit is near 1.1%.
AmpC inh no detg – AmpC beta-lactamase inhibition without detergent | AmpC nitrocefin hydrolysis, absorbance 480 nm, 0.0001% Triton | 0.52% of 330,000 active | AID 485341 | Potency, µM (top dose mostly 57.1 µM), for the others: top-dose activity change, negative = inhibition, usual class: inhibitors | P00811;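 further: plate controls were no compound for no effect and no enzyme for full effect; nearly all actives have a fitted effect of over 20% in size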
Target sequence (P00811 whole entry, looked up): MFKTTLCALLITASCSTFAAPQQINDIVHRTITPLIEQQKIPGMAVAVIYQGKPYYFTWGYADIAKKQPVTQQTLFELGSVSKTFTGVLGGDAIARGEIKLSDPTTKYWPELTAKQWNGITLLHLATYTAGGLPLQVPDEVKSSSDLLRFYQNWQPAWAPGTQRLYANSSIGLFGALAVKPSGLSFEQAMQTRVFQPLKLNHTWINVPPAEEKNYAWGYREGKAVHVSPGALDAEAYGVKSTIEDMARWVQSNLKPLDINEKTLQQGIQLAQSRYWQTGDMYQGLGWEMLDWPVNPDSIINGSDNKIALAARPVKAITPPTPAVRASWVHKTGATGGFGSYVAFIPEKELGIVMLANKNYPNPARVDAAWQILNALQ
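AmpC (5.3 nM in the dispensed reagent) in 20 mM phosphate pH 7.0 with 0.01% (detergent screen) or 0.0001% Triton X-100 was preincubated with compounds for 15 min at room temperature. Nitrocefin was then added from an 800 uM solution, and hydrolysis was followed at 480 nm.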
Giardia FBPA inh – blocks Giardia fructose-bisphosphate aldolase activity. Potency, µM (titrated, usually from 59.6 µM), inactives show at the top dose activity, negative = inhibition, hits mostly inhibitors. 0.71% of 290,000 active. AID 2451. purified Giardia FBPA; further: nearly all actives have a fitted effect of over 55% in size
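Giardia FBPA (40 nM reagent) was preincubated 10 min at RT with compound (up to 57.5 uM final), then substrate plus GAPDH/TPI/NAD/arsenate coupling system with diaphorase/resazurin was added; resorufin fluorescence (525/598 nm) was read after 20 min.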
AmpC detergent – inhibitors of E. coli AmpC beta-lactamase with detergent. P00811. AID 485294. AmpC hydrolysis of nitrocefin, absorbance 480 nm, 0.01% Triton. 0.041% of 370,000 active. Potency, µM (doses to about 114 µM), for the others: at the top dose activity change, negative = inhibition, hits mostly inhibitors;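 further: 0% = no-compound wells and -100% = no-enzyme wells; nearly all actives have a fitted effect of over 25% in size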
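20 mM phosphate pH 7.0 + 0.01% (detergent screen) or 0.0001% Triton X-100; 5.3 nM AmpC reagent; cpd preinc 15 min RT; nitrocefin (800 uM stock) to start; A480 q20 s × 4 min; Activity was normalised to no-enzyme and no-compound control wells.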
AMA1 RON2 block – AMA1-RON2 (P. falciparum) interaction inhibition. AlphaScreen AMA1-biotinylated RON2 peptide binding. Potency, µM (top dose mostly 58.2 µM), inactives show at the top dose activity change, negative = inhibition, most hits filed as inhibitors. 0.2% of 360,000 active;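 further: 0% = vehicle wells and -100% = peptide control; nearly all actives have a fitted effect of over 45% in size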
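AMA1 (3D7) with his tag at 25 nM final met compounds first, then biotinylated RON2 peptide at 25 nM; detection used donor plus acceptor beads, 10 µg/mL apiece, read by AlphaScreen after 30 min at room temperature.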
* hit, by the source's call; ? = inconclusive; . = no result shown; ! = not confirmed by another sample; [ ] = another dose, or the depositor's remark. The call rests on the fitted dose curve; in most records, active means well fitted curve in the direction sought with a large enough effect; inconclusive means small, poorly fitted or top-dose-only effect, or another doubt; inactive means no such curve, though single readings can be large; an effect the other way counts as inactive or inconclusive. Unless noted, on the % scale 0 is the no-effect control and ±100 the full control effect; potency means the concentration at half of the fitted maximal effect.

SMILES	AmpC inh no detg	Giardia FBPA inh	AmpC detergent	AMA1 RON2 block
O=[N+]([O-])c1ccc(Oc2cccc3cccnc23)c([N+](=O)[O-])c1	-21%	20µM*	?	-19%
COC(=O)[C@@H]1C[C@@]2(O)[C@H](O)[C@H](O)[C@H](O)C[C@H]2N1Cc1c(F)cccc1Cl	.	-6%	.	.
CCCCNC(=O)c1ccc2c(c1)N(CC)C(=O)c1ccccc1S2(=O)=O	45µM*	5%	?	-2%
CC(C)C(OC(=O)CN1C(=O)c2ccccc2C1=O)C(=O)NC1CCCCC1 (centres undefined)	-9%	1%	-7%	-10%
CCOC(=O)C1=C[C@@H](CC)N(S(=O)(=O)c2ccc(C)cc2)[C@H]1c1cccs1	.	.	.	5%
N#C/C(=C\c1ccccc1)C(=O)NNS(=O)(=O)c1cccc([N+](=O)[O-])c1	-58%	.	.	54%
Clc1cccc(Cl)c1OCCCCN1CCCCC1	30%	?	?	?
CCc1c(C)nc(SCC(=O)Nc2nc(-c3ccc(OC)cc3)cs2)[nH]c1=O	14µM*	6%	6%	7%
COc1ccc(S(=O)(=O)N2CCCC2CNC(=O)C(=O)NCc2ccc(C)cc2)cc1 (centres undefined)	-6%	.	-8%	18%
COc1ccc(NS(=O)(=O)c2cccc(-c3n[nH]c(=S)n3Cc3ccccc3)c2)cc1	13µM*	15%	?	98%
CN1CCC(c2c[nH]c3ccc(O)cc23)CC1	.	2µM*!	.	-6%
CCc1c(C)nc2[nH]nc(-c3ccccc3)n2c1=O	-25%	-26%	-17%	9%
CC[n+]1ccc(/C=C/c2ccc(N(C)C)cc2)c2ccccc21	22%	-14%	-8%	28µM*
CN(c1ccccc1C(=O)NCC1CCCO1)S(C)(=O)=O (centres undefined)	0.16µM*	0%	1%	-4%
CCOC(=O)c1ccc(NC(=O)C(Cc2ccccc2)NS(=O)(=O)c2ccc(Br)s2)cc1 (centres undefined)	.	.	16%	.
CC1CCc2c(sc3nc(-c4cc5ccccc5oc4=O)nc(Cl)c23)C1 (centres undefined)	.	.	-7%	.
Oc1ccc(C2C(c3ccccc3)=NN=C(c3ccc(Cl)cc3)N2O)c(O)c1 (centres undefined)	25µM*	-7%	?	6%
COc1ccc(NC(=O)C(c2ccc(C(F)(F)F)cc2)n2c(=O)c(-c3cc4ccccc4[nH]3)nc3ccccc32)cc1 (centres undefined)	.	.	.	46%
Cn1c(-c2ccccc2)c(C(=O)CC#N)c2ccccc21	-40%	7%	-15%	-12%
CC(=O)NC(C)(c1ccccc1)c1nc(-c2cccc3cccnc23)cs1 (centres undefined)	.	.	.	10%
COC(=O)c1ccccc1NC1=C/C(=N\S(=O)(=O)c2ccc(C(=O)O)cc2)c2ccccc2C1=O	-40%	1µM*	-6%	?
Cc1ccc(CSc2nnc(-c3ccccn3)n2Cc2cccs2)cc1	.	.	.	-1%
C/C(=N\NC(=O)c1cc2ccccc2cc1O)c1cc2ccccc2o1	16µM*	-19%	4%	143%
COc1ccccc1NC(=O)Nc1nc(CC(=O)Nc2ccc(N(C)C)cc2)cs1	-48%	.	?	18µM*
O=C1c2ccccc2C(=O)c2cc(S(=O)(=O)Nc3ccccc3)ccc21	28µM*	-25%	-12%	-30%
SMILES	AmpC inh no detg	Giardia FBPA inh	AmpC detergent	AMA1 RON2 block
COc1ccc(N2CCN(c3oc(Cc4ccccc4)nc3C#N)CC2)cc1	-12%	1%	3%	17µM*
Cc1ccc(S(=O)(=O)NC(=O)Nc2nnc(C)s2)cc1	0.4µM*	4%	2%	-8%
Cc1ccc(N2C(=O)N3[C@H](c4ccc(F)cc4)[C@@H]4C(=O)N(C5CCCCC5)C(=O)[C@@H]4[C@]3(C)C2=O)cc1	149%	7%	-10%	-7%
Cc1ccc(NC(=O)C2CCN(c3ncnc4sc(C)c(C)c34)CC2)cc1S(=O)(=O)N(C)C	28µM*	.	?	-3%
COC(=O)c1ccc2c(c1)N(CC(=O)Nc1ccc(C)cc1Cl)C(=O)c1ccccc1S2	.	.	-2%	.
COc1ccc2ccc3c(c2c1)N=C[C@]1(O3)N(C)c2ccccc2C1(C)C	-45%	8.9µM*	?	?
CC1=NOC2(C1)N(C)c1ccccc1C2(C)C (centres undefined)	-3%	19%	2%	1%
CON=C1C=C(C)C(=O)C(C)=C1C	.	.	.	12%
Cc1ccc(C(=O)NC(=S)NNC(=O)c2ccccc2O)cc1	-19%	?	-15%	4%

Screening results as filed in PubChem.
